Compound activity as filed in PubChem.
The list is not random: actives were taken first. Their share in the collection is about 9.3%.
SMN2 splice enh = SMN2 splice variant enhancement | HEK293 SMN2-luciferase splicing reporter, luminescence, 30-36 h | Potency, µM (top dose mostly 46.1 µM), for inactives: at the top dose activity change, positive = activation, actives largely listed as activators | actives 2.8% (n = 210,000); further: % of control where 0% means no effect; nearly all actives have a fitted effect of over 55% in size
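HEK293 cells carry an SMN2 minigene-luciferase reporter in which exon 7 inclusion puts luciferase in frame. Cells were seeded at 2000 cells/well, attached for 10-12 hours, then exposed to compounds for 30-36 hours at 37C before ONE-Glo luminescence.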
Rab9 promoter act = activators of Rab9 promoter; Huh7 Rab9 promoter-luciferase reporter, luminescence, 24 h; Potency, µM (titrated, usually from 9.22 µM), inactives show at the highest dose activation, negative = inhibition, actives largely listed as activators; actives 2.8% (n = 320,000); further: % of control where 0% means no effect; nearly all actives have a fitted effect of over 60% in size
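Using Huh7 cells stably transfected with Rab9 promoter–luciferase, compounds were incubated 24 h at 37 °C, 5% CO2; luciferase luminescence was read 10 min after reagent addition.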
NPC1 promoter act = NPC1 promoter activation. Huh7 NPC1 promoter luciferase reporter, 24 h. actives 2.4% (n = 320,000). Potency, µM (highest dose often 9.22 µM), inactives show top-dose activation, most hits filed as activators; further: % of control where 0% means no effect; nearly all actives have a fitted effect of over 60% in size
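Stably transfected Huh7 (NPC1 promoter→luciferase), 1500 cells/well in Opti-MEM + 10% FBS, 2 h settle, then compound 24 h at 37 °C. Luminescence after 10 min with Amplite reagent.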
FLuc counter = counter-screen for miR-21 project: firefly luciferase inhibitors or activators | purified FLuc, Km substrates, luminescence inhibition | Potency, µM (top dose mostly 57.5 µM), without a hit: at the top dose activity change, negative = inhibition, usual class: inhibitors | actives 6.9% (n = 360,000) | AID 588342;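 further: plate controls were vehicle for no effect and reference inhibitor for full effect; nearly all actives have a fitted effect of over 55% in size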
Target sequence (P08659 whole entry, looked up): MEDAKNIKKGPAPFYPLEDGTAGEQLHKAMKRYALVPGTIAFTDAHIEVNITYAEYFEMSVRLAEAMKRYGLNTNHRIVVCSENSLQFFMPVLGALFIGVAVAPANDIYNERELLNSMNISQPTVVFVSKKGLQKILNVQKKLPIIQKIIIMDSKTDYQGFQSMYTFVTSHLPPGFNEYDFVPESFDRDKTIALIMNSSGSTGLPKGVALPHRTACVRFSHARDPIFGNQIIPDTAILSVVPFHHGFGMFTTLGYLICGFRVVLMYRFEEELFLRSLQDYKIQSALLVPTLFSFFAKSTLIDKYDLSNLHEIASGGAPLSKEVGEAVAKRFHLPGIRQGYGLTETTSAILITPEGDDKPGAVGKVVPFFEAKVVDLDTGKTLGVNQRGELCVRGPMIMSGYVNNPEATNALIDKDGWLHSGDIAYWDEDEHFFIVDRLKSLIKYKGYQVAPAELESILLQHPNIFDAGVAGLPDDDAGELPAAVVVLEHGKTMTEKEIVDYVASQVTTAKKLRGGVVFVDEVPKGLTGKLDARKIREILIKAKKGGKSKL
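Purified P. pyralis luciferase, 10 nM final, with Km-level 10 uM D-luciferin and 10 uM ATP in 50 mM Tris acetate pH 7.5, 10 mM Mg acetate, 0.01% Tween-20, 0.05% BSA; 6-point qHTS titration about 60 µM downward; luminescence read.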
ELG1 repair inh = blocks ELG1-dependent DNA repair in HEK293T cells | actives 2.3% (n = 330,000) | AID 504467 | Potency, µM (titrated, usually from 46.1 µM), without a hit: at the highest dose activity change, negative = inhibition, hits mostly inhibitors | HEK293T ELG1-luciferase reporter, luminescence, 16 h; DNA damage induced by 5-fluorouridine; further: on the % scale 0 is the no-effect control and ±100 the full control effect; nearly all actives have a fitted effect of over 55% in size
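Luminescence from the luciferase reporter, measured 30 min after ONE-Glo reagent at room temperature, was the read-out. Beforehand, 2,000 cells per well were exposed for 16 hr at 37 °C to 5-fluorouridine together with compound or vehicle.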
ELG1 genotox = inducers of genotoxicity in HEK293T ELG1-luciferase cells | HEK293T ELG1-luciferase reporter, luminescence, 16 h | Potency, µM (series often up to 46 µM), without a hit: top-dose activity change, positive = activation, usual class: activators | actives 1.3% (n = 330,000); further: % of control where 0% means no effect; nearly all actives have a fitted effect of over 60% in size
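Screening used a luciferase reporter fused to human ELG1 in HEK293T cells. Luminescence was read on a CCD plate imager after 16 hr exposure and 30 min ONE-Glo incubation.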
Numbers without * were called inactive; ? = inconclusive; . = no result shown; [ ] = another dose, or the depositor's remark. The call rests on the fitted dose curve; in most records, active means well fitted curve in the direction sought with a large enough effect; inconclusive means small, poorly fitted or top-dose-only effect, or another doubt; inactive means no such curve, though single readings can be large; an effect the other way counts as inactive or inconclusive. Potency means the concentration at half of the fitted maximal effect.

SMILES | SMN2 splice enh | Rab9 promoter act | NPC1 promoter act | FLuc counter | ELG1 repair inh | ELG1 genotox
CSc1cnc2c(=O)n(C)c(=O)[nH]c2n1 | -6% | 2% | -1% | -1% | 14% | 1%
COc1c(Cl)cc(C(=O)NN)cc1Cl | . | 3% | -3% | 1% | ? | ?
CC(C)(C)NC(=O)c1ccccc1-c1nc2ccccc2s1 | . | -5% | -3% | -4% | -5% | -3%
Clc1ccc2nc(-c3ccc(Br)s3)cn2c1 | 0.71µM* | ? | 19% | 0.34µM* | ? | 0.41µM*
CCOC(=O)c1c(NC(=O)CN2CCN(C(=O)c3ccco3)CC2)sc2c1CCCC2 | -62% | -4% | -7% | -2% | 21µM* | -9%
O=C(O)c1ccc(NC(=O)c2ccccc2NC(=O)c2ccccc2Cl)cc1 | . | -2% | -2% | 19µM* | 10% | 1%
Cc1c(C(=S)Nc2ccccc2)cnn1-c1ccc([N+](=O)[O-])cc1 | -8% | -4% | -1% | -11% | ? | -4%
O=C(O)c1ccc2c(c1)C(=O)/C(=C\c1ccco1)C2=O | 3% | 0% | -1% | 9.5µM* | -4% | 1%
Cc1ccc2nc(SCC(=O)Nc3ccc(C(N)=O)cc3)[nH]c2c1 | . | -17% | -1% | -6% | 16% | 7%
CCN(CC)c1ccc(CN2CCC(C(=O)NCc3ccc(C)cc3)CC2)cc1 | . | 12% | 0% | 24µM* | ? | 3%
O=C(Nc1ccccc1)/C(=C/c1ccccc1)c1ccccc1 | 9% | -1% | 1% | ? | 10µM* | -3%
COc1ccc(OC)c(NS(=O)(=O)c2c(C)nc3sccn3c2=O)c1 | . | 3% | -3% | 6% | -7% | 2%
COC(=O)c1ccc(C(=O)N=c2sccn2C)cc1 | . | 2.8µM* | 2.8µM* | 15µM* | ? | ?
O=C(Nc1ccc(-n2ccc(C(F)(F)F)n2)cc1)c1cccs1 | . | 3.2µM* | 2.8µM* | 11µM* | ? | ?
CCN(CC)S(=O)(=O)c1ccc(O)c(C(=O)OCC(=O)Nc2ccc(OC(F)(F)F)cc2)c1 | 0% | 1% | 3% | -3% | -10% | -11%
O=C(CNc1cc(S(=O)(=O)N2CCOCC2)ccc1N1CCCC1)N1CCc2ccccc21 | 19% | 7% | -1% | 6% | ? | -3%
COc1ccc2nc(NC(=O)C3CCN(C(=O)c4ccco4)CC3)sc2c1 | . | ? | ? | ? | ? | 18%
CCOc1ccccc1NC(=O)CCc1c(C)nn(-c2ccc(N3CCCCC3)nn2)c1C | . | 21% | 3% | 11µM* | ? | -6%
CC(=O)Nc1ccc(NS(=O)(=O)c2ccccc2)c2ccccc12 | . | -2% | -6% | -1% | 8% | -9%
COc1cc(Cl)c(C)cc1NC(=O)c1cc2ccc3cccnc3c2[nH]1 | . | . | . | -7% | . | .
CC(=O)c1ccc(NC(=S)NNC(=O)c2ccncc2)cc1 | 25% | 13% | -3% | 19µM* | ? | 9%
Cc1cc(-c2ccccc2)n2ncc(-c3ccccc3)c2n1 | -52% | 0.5µM* | 2.8µM* | 0.19µM* | ? | 0.21µM*
Cc1ccc(CC(=O)c2ccc(Cl)cc2)cc1 | . | ? | ? | 4.8µM* | ? | ?
Cc1cccc(-c2cc(NC(=O)C(C)(C)C)n(-c3ccccc3)n2)c1 | . | . | . | 21µM* | . | .
COC(=O)CN(C)C(=O)c1ccccc1OC1CCN(S(C)(=O)=O)CC1 | . | 7% | 0% | -3% | 12% | 8%
Cn1c(-c2nonc2NC(=O)c2ccc(C(C)(C)C)cc2)nc2ccccc21 | -2% | -4% | 0% | -6% | -2% | -2%
